Assay outcomes from PubChem.
KB-V1 MDR tox – qHTS assay for MDR1-selective chemotherapeutics: Primary screen using the drug-selected MDR subline cells KB-V1. Potency, µM (highest dose often 46.1 µM), most hits filed as cytotoxic. KB-V1 MDR cells viability, CellTiter-Glo, 72 h. hit rate 3.4% among 400,000; further: on the % scale 0 is the no-effect control and ±100 the full control effect; nearly all actives have a fitted effect of over 60% in size
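Potencies derive from concentration-effect curves fitted to normalized luminescence (CellTiter-Glo) of KB-V1 cells treated for 72 h at 37 degrees C in phenol-red-free DMEM containing 10% FBS.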
HT1080 IDH1KD tx – qHTS for induction of synthetic lethality in tumor cells producing 2HG: qHTS for the HT-1080-IDH1KD cell line. hit rate 2% among 360,000. HT-1080 IDH1 knockdown viability, ATP luminescence, 48 h. Potency, µM (top dose mostly 46.1 µM), for the others: at the top dose activity, negative = toxicity, hits mostly cytotoxic. AID 686971, 2013;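 further: 0% = DMSO wells and -100% = cell-free medium wells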
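CellTiter-Glo luminescence after 48 h compound exposure at 37 degrees C of IDH1-knockdown HT-1080 cells in 5% FBS RPMI. %Activity scaled between DMSO wells and cell-free media wells, with curves fitted and assigned curve classes.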
HT1080NT lethal – qHTS for induction of synthetic lethality in tumor cells producing 2HG: qHTS for the HT-1080-NT fibrosarcoma cell line | HT-1080-NT fibrosarcoma viability, CellTiter-Glo ATP luminescence, 48 h | Potency, µM (titrated, usually from 46.1 µM), for the others: top-dose activity, negative = less viability, usual class: cytotoxic | hit rate 1.6% among 360,000 | AID 686970, 2013;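 further: NT is the 2HG producing partner of a matched IDH1 knockdown line; 0% = DMSO-treated cells and -100% = media-only wells without cells; nearly all actives have a fitted effect of over 55% in size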
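750 cells/well, RPMI + 5% FBS; 2 h settle, compound pin-transfer, 48 h at 37 degrees C. CellTiter-Glo 10 min RT, luminescence. Normalized to DMSO and media-only wells.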
HepG2 viability – qHTS for Inhibitors of TGF-b: Cytotox Counterscreen; HepG2 CAGA-GFP viability, ATP luminescence, 18 h; Potency, µM (titrated, usually from 46.1 µM), for inactives: top-dose activity change, negative = cytotoxicity, actives largely listed as cytotoxic; hit rate 0.76% among 410,000
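HepG2 CAGA-GFP cells (1000/well, DMEM with 1% FBS) received compound, then TGF-beta at 500 pg/mL final, and were incubated 18 hours at 37 degrees C. Viability was read by CellTiter-Glo luminescence. Media-only wells were set as complete cell-killing and DMSO as no toxicity.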
KB-3-1 cytotox – qHTS assay for MDR1-selective chemotherapeutics: Primary screen using the parental adenocarcinoma cell KB-3-1; KB-3-1 viability, CellTiter-Glo ATP luminescence, 72 h; Potency, µM (doses to about 46.1 µM), most hits filed as cytotoxic; hit rate 1.4% among 400,000; further: on the % scale 0 is the no-effect control and ±100 the full control effect; nearly all actives have a fitted effect of over 60% in size
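KB-3-1 parental drug-naive adenocarcinoma cells in DMEM/10% FBS, incubated 72 h at 37 C with pin-transferred compounds across a concentration series. Viability by CellTiter-Glo luminescence; concentration-response curves fitted after normalization.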
TGFb inhibitor – qHTS for Inhibitors of TGF-b; HepG2 CAGA-GFP TGF-b/SMAD3 reporter, GFP fluorescence, 18 h; TGF-beta stimulated, 500 pg/mL final; AID 588855, 2011; Potency, µM (titrated, usually from 46.1 µM), for the others: at the top dose activity, negative = inhibition, usual class: inhibitors; hit rate 1.2% among 410,000; further: on the % scale 0 is the no-effect control and ±100 the full control effect; nearly all actives have a fitted effect of over 65% in size
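HEPG2 CAGA-GFP cells (1000/well, DMEM with 1% FBS) were pre-incubated 2 h at 37 degrees C, given compound by pin tool, then stimulated with TGF-beta at 500 pg/mL final for 18 h before per-cell GFP fluorescence imaging.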
Numbers without * were called inactive; i = inactive; ? = inconclusive; . = no result shown. The list is not random: actives were taken first. Their share in the collection is about 6.6%. The call rests on the fitted dose curve; in most records, active means well fitted curve in the direction sought with a large enough effect; inconclusive means small, poorly fitted or top-dose-only effect, or another doubt; inactive means no such curve, though single readings can be large; an effect the other way counts as inactive or inconclusive. Potency means the concentration at half of the fitted maximal effect.

SMILES | KB-V1 MDR tox | HT1080 IDH1KD tx | HT1080NT lethal | HepG2 viability | KB-3-1 cytotox | TGFb inhibitor
Cc1cc(C)cc(N2C(=O)CSC23C(=O)N(CC(=O)NCCc2ccccc2)c2ccccc23)c1 (centres undefined) | i | . | . | -3.0% | i | 37.6%
Cc1nn(C)c2c1c(C(F)(F)F)cc(=O)n2C(C)C(=O)NCCc1ccc(Cl)cc1 (centres undefined) | i | . | . | -1.8% | i | 5.1%
CC1CC1C(=O)Nc1nc(-c2ccccc2)cs1 (centres undefined) | i | -3.5% | 5.4% | -45.5% | i | -2.4%
Oc1cc2c(cc1CN1CCc3ccccc3C1)OCO2 | i | -1.7% | -3.3% | -27.5% | i | ?
COc1ccc(CC(N)c2csc(NC(=O)Nc3cccc(C(F)(F)F)c3)n2)cc1 (centres undefined) | ? | 16.4µM* | 18.4µM* | -113.8% | ? | ?
CCOc1ccc(CC(=O)Nc2c(C(=O)c3ccc(F)cc3)oc3ccc(Cl)cc23)cc1OCC | i | . | . | -27.1% | i | -4.5%
Cc1ccc(C(=O)Nc2ccc(Br)cc2)cc1S(=O)(=O)N1CCOCC1 | 4.11µM* | . | . | -50.3% | 10.3µM* | -10.1%
COc1cc(OC)cc(C(=O)N[C@H](C(=O)NC2=NCCS2)C(C)C)c1 | 11.6µM* | 18.7% | 3.8% | 3.7% | i | 4.1%
Cc1nc(Nc2ccc(Cl)cc2)cc(-c2ccccc2)n1 | i | . | . | -67.2% | i | ?
Cc1cc(C)nc(SC2=CS(=O)(=O)c3ccccc32)n1 | ? | ? | 23.1µM* | -37.0% | 18.4µM* | 2.9%
CCNc1nc(Oc2ccc(C#N)cc2)cc(C(F)(F)F)n1 | 3.26µM* | -10.9% | -14.3% | -1.3% | 18.4µM* | -0.7%
COc1ccc(N(C(=O)c2snc(C(N)=O)c2N)C(C(=O)NC2CCCC2)c2cccs2)cc1OC (centres undefined) | ? | 21.3% | 17.2% | 0.6% | i | 2.0%
COc1ccc(/C=N/Nc2nccnc2Cl)c(OC)c1 | i | -9.8% | -14.0% | -41.3% | i | 20.4%
Cc1ccc(-n2c(SCC(=O)Nc3cccc(S(N)(=O)=O)c3)nc3ccccc32)cc1 | i | ? | -3.1% | -24.5% | 14.6µM* | ?
Cc1ccc(CNC(=O)c2nn(C)c(C)c2[N+](=O)[O-])cc1 | i | 12.2% | 9.8% | 7.7% | i | 2.3%
CCOc1ccc(NC(=O)c2nc(S(=O)(=O)Cc3ccc(F)cc3)ncc2Cl)cc1 | ? | . | . | -95.7% | i | 11.2µM*
Cc1ccc(-n2ncc(Br)c(Br)c2=O)cc1 | i | 5.17µM* | 4.61µM* | -109.9% | ? | 3.16µM*
CCCCCc1c(O)c2ccccc2[nH]c1=O | 16.4µM* | -2.5% | 23.8% | -4.3% | i | -13.1%
Cc1ccc(CSc2nnc(SCC(=O)N/N=C/c3c[nH]c4ccccc34)s2)cc1 | i | 23.1µM* | 20.6µM* | -19.1% | ? | 3.1%
COc1cc2c(cc1OC)C(COc1ccc3c(C)cc(=O)oc3c1)N(C(=O)c1ccccc1F)CC2 (centres undefined) | ? | . | . | 0.5% | i | 22.4%
COc1ccc(Br)c(Cn2c(C)c(C(=O)NCCC#N)sc2=O)c1 | i | 7.1% | 9.7% | 0.5% | i | 1.1%
Cc1nc(-c2ccc(C)c(N3CCN(C(=O)Nc4cccc(Cl)c4C)CC3)c2)no1 | i | . | . | -7.4% | i | -10.0%
CCN1CCN(C(=O)c2cnn(-c3cccc(C)c3)c2C2CCN(C(=O)OC(C)(C)C)CC2)CC1 | i | . | . | -16.6% | i | 0.0%
